In all, about 340,000 compounds went through this assay and about 8,500 (2.5%) were called active. The sample as a whole holds a higher share of actives than the screen did. A number with no mark means an inactive call.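 How the source made its calls: active means melting temperature shift of at least 10% of the positive control shift, at one fixed dose; inactive means the rest.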
What follows are molecules tested on Glutamate receptor ionotropic, NMDA 3A (GRIN3A) ligand-binding domain (assay: NR3A LBD thermal stabilization by compounds – biophysical, differential scanning fluorimetry, uHTS, primary screen (AID 1259313)). Details: at 25 µM, hits give high values, 0% = protein alone, 100% = glycine-bound protein.
For `C/C=C(/C)C(=O)O[C@@H]1c2cc3c(c4c2[C@@]2(CO4)C(=O)C(OC)=C(OC)C=C2C[C@@H](C)[C@H]1C)OCO3`, the Tm shift relative to glycine control was 0.32%.
Work on `CCn1c(SCCC(C)C)nnc1-c1c[nH]c2ccccc12` yielded a Tm shift relative to glycine control of -26.6%.
For `CSc1nsc(SCC(=O)Nc2cc(C(=O)O)ccc2C)n1`, the Tm shift relative to glycine control was 1.25%.
For `O=C1OCCN1C(=O)[C@H]1[C@H](c2ccccc2)C(c2ccc(F)cc2)=NN1c1ccccc1`, the Tm shift relative to glycine control was -6.51%.
In the case of `O=C1/C(=C\c2ccc(O)cc2)CCC1CNc1ccc(Cl)cc1` (centres undefined), the Tm shift relative to glycine control is reported as 21.3% (active).
With `Cc1cccc(C(=O)Nc2ccc(CC(=O)O)cc2)c1` the Tm shift relative to glycine control was -4.02%.
With `O=[N+]([O-])c1ccccc1S(=O)(=O)Nc1cccc2cccnc12` the Tm shift relative to glycine control was -0.26%.
`COc1ccccc1CNC(=O)C1CCN(S(=O)(=O)c2ccc3c(c2)OCCO3)CC1` was tested, and the Tm shift relative to glycine control was 6.45%.
Work on `COc1ccc(C(C(=O)NCC2CCCO2)N(C(=O)Cn2nnc3ccccc32)c2ccc(NC(C)=O)cc2)cc1OC` (centres undefined) yielded a Tm shift relative to glycine control of 1.93%.
`Cc1cccn2cc(-c3cccc(S(=O)(=O)N4CCCCC4)c3)nc12` gave a Tm shift relative to glycine control of 5.23%.
With `COc1ccccc1C(=O)NC(CCSC)C(=O)N1CCN(C(C)=O)CC1` (centres undefined) the Tm shift relative to glycine control was -1.22%.
`COc1ccc(NC(=O)CN2C(=O)CSc3ccc(S(=O)(=O)N4CCC(C)CC4)cc32)cc1` showed a Tm shift relative to glycine control of -2.6%.
For `Cc1ccc(Nc2nc(-c3ccc(O)cc3O)cs2)nc1`, the Tm shift relative to glycine control was 27.4% (active).
In the case of `Cc1ccccc1N(C(=O)Cc1cccs1)C(C(=O)NC1CCCCC1)c1cn(C)nc1C` (centres undefined), the Tm shift relative to glycine control is reported as -0.71%.
In the case of `O=C(N/N=C/c1sc(N2CCCCC2)nc1-c1cccs1)c1cccnc1`, the Tm shift relative to glycine control is reported as -0.4%.
`CCOC(=O)c1ccc(-n2c(CCC(=O)O)ccc2-c2ccccc2)cc1` was tested, and the Tm shift relative to glycine control was 0.18%.
`CC(=O)Nc1ccc(S(=O)(=O)NC2(C(F)(F)F)C(=O)NC(C)=C2C#N)cc1` (centres undefined) showed a Tm shift relative to glycine control of -1.26%.
With `O=C(CSc1ncnc2scc(-c3ccccc3)c12)NCc1ccc2c(c1)OCO2` the Tm shift relative to glycine control was -0.99%.
With `Cc1cc(=O)oc2cc(OC(C)C(=O)NCCc3ccc(S(N)(=O)=O)cc3)ccc12` (centres undefined) the Tm shift relative to glycine control was -2.25%.
`O=C1COc2ccc(C(=O)COC(=O)c3ccccc3Cl)cc2N1` was tested, and the Tm shift relative to glycine control was 0%.
In the case of `CCN(CC)c1ccc(NC(=O)c2ccc(Cl)nc2)cc1`, the Tm shift relative to glycine control is reported as -1.3%.
In the case of `O=C(NNc1ccccc1Cl)C(O)(c1cccc(C(F)(F)F)c1)c1cccc(C(F)(F)F)c1`, the Tm shift relative to glycine control is reported as 27.5% (active).
`COc1ccc(Br)cc1CN(C)C(=O)C1CC(=O)N(C2CCCC2)C1` (centres undefined) showed a Tm shift relative to glycine control of -0.58%.
Work on `CCOC(=O)C1CCCN(C(=O)Cn2ncc3c(=O)oc4ccc(C)cc4c32)C1` (centres undefined) yielded a Tm shift relative to glycine control of -4.2%.
In the case of `Cc1ccc(S(=O)(=O)NC2(C(F)(F)F)NC(=O)N(CCc3ccccc3)C2=O)cc1` (centres undefined), the Tm shift relative to glycine control is reported as -0.75%.
In the case of `CC(=NNC(=S)N1CCCCCC1)c1ccccn1`, the Tm shift relative to glycine control is reported as 1.26%.
`CCOc1ccc2[nH]c3nc(SCC(=O)NC4CCCC4)nnc3c2c1` was tested, and the Tm shift relative to glycine control was -4.45%.
In the case of `Cc1cc(C)c(NC(=O)CN2C(=O)NC(Cc3ccccc3)C2=O)c(C)c1` (centres undefined), the Tm shift relative to glycine control is reported as 0.16%.
`CCc1cc(=O)oc2cc(C)cc(OCC(=O)N3CCC[C@@H]3C(=O)O)c12` gave a Tm shift relative to glycine control of -2.37%.
With `CC(CNC(=O)Cn1cnc2c(OCc3ccccc3)ncnc21)c1ccccc1` (centres undefined) the Tm shift relative to glycine control was 16.8% (active).
In the case of `CCCCn1c(N)c(N(CC)C(=O)c2ccccc2C(F)(F)F)c(=O)[nH]c1=O`, the Tm shift relative to glycine control is reported as -1.66%.
`O=C1OCCN1C(=O)[C@H]1[C@H](c2ccc(F)cc2)C(c2ccccc2)=NN1c1ccc(Br)cc1` was tested, and the Tm shift relative to glycine control was 16% (active).
Molecule `CC(C(=O)NC1CCS(=O)(=O)C1)N1C(=O)/C(=C/c2ccc(Cl)cc2)SC1=S` (centres undefined) has a Tm shift relative to glycine control of -5.79%.
`COc1ccccc1N(CCOc1ccccc1)S(=O)(=O)c1ccccc1` was tested, and the Tm shift relative to glycine control was 12.6% (active).
With `O=C(Cn1cc(/C=N/NC(=O)c2cccc(C(F)(F)F)c2)c2ccccc21)Nc1ccc(F)cc1` the Tm shift relative to glycine control was 15.8% (active).
`Nc1cccc(-c2cc(-c3ccccc3)nc(-c3cccc(N)c3)n2)c1` was tested, and the Tm shift relative to glycine control was 42.8% (active).
Work on `C=CCn1c(=NC(=O)c2cccs2)sc2cc(NC(C)=O)ccc21` yielded a Tm shift relative to glycine control of 2.65%.
`CCCCNC(=O)c1onc(CSc2cccc(OC)c2)c1C(=O)O` showed a Tm shift relative to glycine control of 3.23%.
`N#CC1=C(N)Oc2cc(N)ccc2C1c1ccccc1` (centres undefined) was tested, and the Tm shift relative to glycine control was -2.17%.
`CCN(c1ccccc1)S(=O)(=O)c1ccc(OCC(=O)N2CCCC2)cc1` was tested, and the Tm shift relative to glycine control was -0.92%.
Molecule `NS(=O)(=O)c1ccc(NS(=O)(=O)/C=C/c2ccccc2)cc1` has a Tm shift relative to glycine control of -15.1%.
`COc1cc(/C=N/O)cc(Br)c1OCc1cccc(Cl)c1` was tested, and the Tm shift relative to glycine control was 9.46%.
With `Nc1ccc(Cl)c(S(=O)(=O)Nc2ccccc2Cl)c1` the Tm shift relative to glycine control was -2.25%.
With `COC(=O)c1ccc(Nc2ncnc3sccc23)cc1` the Tm shift relative to glycine control was 13% (active).
For `Cc1ccc(Br)c(NS(=O)(=O)c2cccc(C(=O)N3CCNC(=O)C3)c2)c1`, the Tm shift relative to glycine control was -2.24%.
`O=C(Nc1ccccc1)c1ccccc1NC(=O)C(F)(F)F` showed a Tm shift relative to glycine control of -1.92%.
For `COc1ccc(C(CNC(=O)c2cc3c(s2)CCCC3)N2CCOCC2)cc1` (centres undefined), the Tm shift relative to glycine control was 53.2% (active).
`NC(=O)C[C@@H]1NC(=O)CNC(=O)c2cc([N+](=O)[O-])cc(I)c2NCCC(C(N)=O)NC1=O` (some centres undefined) was tested, and the Tm shift relative to glycine control was -1.1%.
In the case of `NS(=O)(=O)c1ccc(CCNc2nc(C(F)(F)F)nc3ccccc23)cc1`, the Tm shift relative to glycine control is reported as -7.08%.
For `COc1cc(NC(=O)c2[nH]cnc2C(N)=O)cc(C(=O)Nc2cccc(C(F)(F)F)c2)c1`, the Tm shift relative to glycine control was 14.8% (active).
Molecule `O=S(=O)(Cc1cc(Cl)nc(-c2cccnc2)n1)c1ccccc1` has a Tm shift relative to glycine control of 1.48%.
`O=C(Nc1ccc(Sc2ccc(Br)cc2)cc1)c1ccco1` was tested, and the Tm shift relative to glycine control was 11.6% (active).
In the case of `Oc1cccc2ccc(/C=C/c3ccc(Br)s3)nc12`, the Tm shift relative to glycine control is reported as 27.9% (active).
`Cc1ccc(CNC(=O)c2cccc3c2C(=O)c2ccc(N4CCC(C)CC4)cc2S3(=O)=O)cc1` was tested, and the Tm shift relative to glycine control was 0.32%.
Work on `O=C(c1ccco1)N1CCN=C1SCc1cccc(Cl)c1` yielded a Tm shift relative to glycine control of 0.08%.
Molecule `COc1ccc(NC(=O)Cn2nnc(C(=O)NCCc3ccc(OC)c(OC)c3)c2N)cc1` has a Tm shift relative to glycine control of -0.6%.
`Cc1ccc(-n2c(C)cc(/C=N\NC(=O)CC(=O)NC(C)C)c2C)cc1` was tested, and the Tm shift relative to glycine control was -0.09%.
`CCCCCCC(=O)Nc1nc(C)c(-c2csc(Nc3cccc(OC)c3)n2)s1` was tested, and the Tm shift relative to glycine control was 4.39%.
Molecule `CCCCCN(C(=O)CCC(=O)OCC(=O)NC1CCC(C)CC1)c1c(N)n(CCCC)c(=O)[nH]c1=O` (centres undefined) has a Tm shift relative to glycine control of -0.6%.
`COc1ccc2[nH]c3c(c2c1)CCN1C(=O)C(CC(=O)NCCCN(C)C)C[C@H](C(=O)N2CCOCC2)[C@@]31CCC1CCCC1` (some centres undefined) gave a Tm shift relative to glycine control of 0.34%.
`COc1cc(CN(C)Cc2nc3cc(C(F)(F)F)ccc3c(=O)[nH]2)ccc1OC(F)F` gave a Tm shift relative to glycine control of 0.52%.
Molecule `COc1ccc(CCNC(=O)NS(=O)(=O)c2ccc(C)cc2)cc1OC` has a Tm shift relative to glycine control of -2.28%.
Molecule `O=c1c(-c2ccc3c(c2)OCCO3)c(C(F)(F)F)oc2cc(O)cc(O)c12` has a Tm shift relative to glycine control of 6.01%.
In the case of `CCOC(=O)CN1C(=O)C(=O)c2cc(C)ccc21`, the Tm shift relative to glycine control is reported as 0.43%.
`Cc1cc(C)c(NC(=O)CSc2nc3ccncc3[nH]2)c(C)c1` was tested, and the Tm shift relative to glycine control was -0.53%.
Molecule `NS(=O)(=O)c1ccc(CCNC(=S)Nc2ccc(S(N)(=O)=O)cc2)cc1` has a Tm shift relative to glycine control of 0.88%.
`O=C(Cn1c2[n+](c3ccc(C(F)(F)F)cc31)CCCCC2)Nc1c(F)cccc1F` was tested, and the Tm shift relative to glycine control was -0.45%.
Work on `CC(C)c1ccc(S(=O)(=O)N2CCN(C(C)C(=O)NC3CCCC3)CC2)cc1` (centres undefined) yielded a Tm shift relative to glycine control of -0.92%.
Molecule `Cc1ccc(C)c(NC(=S)NNC(=O)c2csc(C)c2)c1` has a Tm shift relative to glycine control of 1.94%.
With `COC(=O)c1ccc(/C=N/OCC(=O)Nc2cc(F)ccc2F)cc1` the Tm shift relative to glycine control was 1.06%.
With `CN(NC(=O)c1ccccc1)c1nc2ccccc2nc1C(F)(F)F` the Tm shift relative to glycine control was 11.4% (active).
With `COc1ccc(Br)cc1C(=O)Nc1cccc(C)c1C` the Tm shift relative to glycine control was -2.13%.
For `CC(=O)CSc1nnc(CSc2ncccn2)n1C1CCCCC1`, the Tm shift relative to glycine control was -1.13%.
Molecule `COC(=O)c1cccc(-n2[nH]nnc2=S)c1` has a Tm shift relative to glycine control of -0.34%.
With `CCOc1cc(-c2cc(-c3ccc(NC(C)=O)cc3)nc(N)c2C#N)ccc1O` the Tm shift relative to glycine control was -13.2%.
In the case of `Cc1ccc(Oc2cc(NC(=O)CCCn3nc(C)c([N+](=O)[O-])c3C)cc([N+](=O)[O-])c2)cc1`, the Tm shift relative to glycine control is reported as 14.9% (active).
`COc1ccc(/C=N/Nc2nc(-c3ccc(C)cc3)c(C#N)c(=O)[nH]2)cc1` was tested, and the Tm shift relative to glycine control was -2.83%.
`O=C1OCCN1C(=O)[C@H]1[C@H](c2ccc(Cl)cc2)C(c2cccc(Cl)c2)=NN1c1ccc(Br)cc1` was tested, and the Tm shift relative to glycine control was 18.1% (active).
For `Cn1c(Nc2cccc(Cl)c2)nc2ccccc21`, the Tm shift relative to glycine control was 8.46%.
In the case of `Nc1ccc(SCCN2C(=O)c3ccccc3C2=O)cc1`, the Tm shift relative to glycine control is reported as -0.18%.
For `CC(=O)Nc1ccc(S(=O)(=O)NC(C)C(=O)OCCOc2ccc(F)cc2)cc1` (centres undefined), the Tm shift relative to glycine control was 22.1% (active).
Work on `Cc1cc([N+](=O)[O-])ccc1NS(=O)(=O)c1ccccc1` yielded a Tm shift relative to glycine control of -13.4%.
`O=C(COc1ccccc1F)NNC(=O)c1cc(Br)ccc1Cl` was tested, and the Tm shift relative to glycine control was 0.51%.
`O=C(N/N=C/c1c[nH]c2ccccc12)c1cc2ccccc2o1` was tested, and the Tm shift relative to glycine control was 28.7% (active).
With `Cc1cccc(C(=O)Nc2ccc(Oc3cnccn3)cc2)c1` the Tm shift relative to glycine control was 1.77%.
`CCOc1[nH]n(-c2ccc(Cl)cc2)c(=O)c1C=Nc1ccc(O)cc1` gave a Tm shift relative to glycine control of 5.05%.
Work on `CC1=C(C)C(=O)OC(C(C)C2CCC3C4CC=C5CC(OC6OC(COC7OC(CO)C(O)C(O)C7O)C(O)C(O)C6O)CC(O)C5(C)C4CCC23C)C1` (centres undefined) yielded a Tm shift relative to glycine control of -4.54%.
`CCC(CC)NC(=O)/C=C/c1cccc([N+](=O)[O-])c1` was tested, and the Tm shift relative to glycine control was -1.15%.
In the case of `CCc1ccc(-c2cc(C)no2)cc1S(=O)(=O)NCCc1ccc(S(N)(=O)=O)cc1`, the Tm shift relative to glycine control is reported as -4.05%.
